Structures are written as SMILES. About 83,000 compounds went through this panel and 20% of them were active in at least one assay; those are over-represented in the sample as a whole.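 Each cell line was grown in a 96-well plate and treated with one concentration of compound for 48 hours. Values below 10 were considered active.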 A number with no mark means an inactive call. Calls of active or inactive are those of the source.

This test relates to NCI-H226 lung. Kind of test: NCI-60 one-dose screen, 48 h (100 = growth as untreated, 0 = no growth, -100 = all killed). The note with it: 10 µM unless noted. As to the method: Growth inhibition of the NCI-H226 human Non-Small Cell Lung tumor cell line is measured as a screen for anti-cancer activity. Cells are grown in 96 well plates and exposed to the test compound for 48 hours. Compounds are tested at a single concentration, which is 10^-5 M for most compounds. The reported endpoint is percent growth (GI% or GIPRCNT), where numbers from 0 - 100% represent growth inhibition, and numbers from -100% - 0 represent cell death. For example, a value of 40 represents 60% growth inhibition. A value of 0 means no net growth occurred over the course of the experiment. A value of -40 indicates 40% of cells at the beginning of the experiment died by the end of the experiment. A value of -100 means all cells are dead at the end of the experiment.
NCI-60 Human Tumor Cell Lines Screen was performed using the standard one-dose NCI protocol, which is described in more detail at https://dtp.cancer.gov/discovery_development/nci-60/default.htm.
Compounds with GIPRCNT values below 10 were considered active. Activity score was based on GIPRCNT using the following formula: […]
Score is 0 for GIPRCNT values of 100 or above, 50 for GIPRCNT values of 0, and 100 for GIPRCNT values of -100.
With `CS(=O)(=O)Nc1cccc(-c2ccc3ncnc(Nc4cncc(Cl)c4)c3c2)c1`, the growth is 52.5%.

As for `CCOc1ccccc1C(=O)N1CCN(c2cc(Cl)cc(Cl)c2)CC1`, the growth is 65.6%.

Regarding `C/C(=N/NC(=O)Cn1c2ccccc2c2ccncc21)c1cccs1`, the growth was 89.3%.

Turning to `O=C1CCC(c2c(O)cc(O)c3c(=O)c(O)c(-c4ccc(O)c(O)c4)oc23)N1` (stereo not given), the growth is 104%.

For `CN(C)CCNc1nc2ccccc2c2c(=O)c3ccccc3sc12`, the growth is 36.5%.

Take `COc1cc(/C=C/C(=O)c2ccc(Oc3ncnc4ccccc34)cc2)cc(OC)c1OC`: the growth is 98.5%.

As to `COc1ccc(C(=O)NC(=O)Nc2ccc3c(c2)NC(=O)/C3=C\c2[nH]c(C)c(C(=O)O)c2C)c(F)c1`, the growth was 67.1%.

As to `CN(C)CCCOc1c(Br)cc(/C=C/C(=O)N(C)CCc2cc(Br)c(OCCCN(C)C)c(Br)c2)cc1Br`, the growth was 95.7%.

As for `CCn1c(SC)nnc1-c1cc2c([nH]c3ccccc32)c(-c2cccc(O)c2)n1`, the growth was 51.3%.

For the compound `Cc1cccc[n+]1CCC[n+]1ccccc1C`, the growth is 98.4%.

With `COc1ccc(Cn2cc3c(c2-c2cc(OC)c(OC)c(OC)c2)CCc2c(CO)noc2-3)cc1`, the growth was 47.7%.

Regarding `Cc1ccc(Cn2cc(COc3ccc4c5ccnc(C)c5n(CCCc5ccccc5)c4c3)nn2)cc1`, the growth was 98.9%.

For `CCCC(C)(C)COC(=O)c1cccc(N)c1`, the growth is 87.8%.

Regarding `Nc1nccc2c1ccn2-c1cccc(NC(=O)c2ccc(N3CCOCC3)c(C(F)(F)F)c2)c1`, the growth is 35.8%.

Consider `O=C(COc1ccc(Cl)cc1)N1CCN(Cc2ccc3c(c2)OCO3)CC1`, for which the growth was 101%.

As to `CC(=O)CC/C=C(\C)[C@H](O)[C@H](C)C(=O)O[C@H]1C[C@H](C)C=C2C=C[C@@]3(C)O[C@@H](O)CC(=O)[C@]3(C)[C@H]21`, the growth was -50.5% (active).

For the compound `Cn1cnc([N+](=O)[O-])c1N1c2ccncc2Sc2ccncc21`, the growth is 82.1%.

With `CC[C@H]1[C@@H]2C=C[C@@H]3[C@H]4C/C=C\C(=O)NCCC[C@@H]5NC(=O)/C(=C(O)/C=C/[C@@H]4C[C@@H]3[C@H]2C[C@H]1C)C5=O`, the growth is 1.14% (active).

Regarding `COc1ccc(C2=NN(C(=O)COc3ccc(Cl)cc3)C(O)(c3cc(F)c(Cl)cc3Cl)C2)cc1OC` (stereo not given), the growth was 82.2%.

Consider `Nc1nccc2c1ccn2-c1ccc(NC(=O)c2ccc(N3CCOCC3)c(C(F)(F)F)c2)cc1`, for which the growth is 63.1%.

As to `NC(=NCCCOc1ccc(F)cc1)Nc1ccc(Cl)c(Cl)c1`, the growth is 76.2%.

For `Nc1nc(Cl)c2c(C(F)(F)F)cn(CC3CCNCC3)c2n1`, the growth was 111%.

As for `C=C1C(=O)O[C@H]2[C@H]1CC/C(COC(=O)CCCC(=O)OC/C1=C/CC[C@@]3(C)O[C@H]3[C@H]3OC(=O)C(=C)[C@@H]3CC1)=C\CC[C@@]1(C)O[C@@H]21`, the growth is -44.4% (active).

On to `C/C(=N/O)c1ccc(NC(=O)Cn2nc(-c3ccc(Cl)cc3)nc2N)cc1`, for which the growth was 82.9%.

Consider `CN1CCN(CC(=O)N(C)c2ccc(N=C(c3ccccc3)c3c(O)[nH]c4ccc(C#N)cc34)cc2)CC1`, for which the growth is 43.2%.

Turning to `Fc1ccc(Nc2ncnc3ccc(-c4cn[nH]c4)cc23)cc1Cl`, the growth was 57.1%.

Turning to `COc1ccc(-c2[nH]c3ccccc3c2/C=C(\C#N)S(=O)(=O)c2ccccc2)cc1`, the growth is 65.2%.

On to `COc1ccc(Cn2cc(COc3ccc4c5ccnc(C)c5n(CCCc5ccccc5)c4c3)nn2)cc1`, for which the growth is 99.4%.

As to `CCOC(=O)NNc1nncc2ccccc12`, the growth was 104%.

Take `C#C[C@H](O)/C=C/CCCCCCC#C[C@H](O)CC[C@@H](O)C#CCCCCCC/C=C/[C@@H](O)C#C`: the growth is 116%.

With `CC(C)(C)C(=O)Nc1nc2c(s1)CCc1ccn(S(=O)(=O)c3ccccc3)c1-2`, the growth was 92.4%.

Regarding `CCN(CC)CC(=O)Nc1c(C)cccc1C`, the growth is 92.9%.

With `C=C1C(=O)O[C@H]2[C@H]1CC/C(COC(=O)c1ccc(C#N)cc1)=C\CC[C@@]1(C)O[C@@H]21`, the growth was -0.563% (active).

On to `Nn1c(SCC(=O)Nc2cc(Cl)c(Cl)cc2Cl)nnc1-c1cc(F)c(Cl)cc1Cl`, for which the growth is 138%.

In the case of `O=C1c2ccccc2OC=C(c2ccccc2)N1CCCCN1CCCCC1`, the growth is 84.3%.

As to `N#Cc1c(N)nc2c(c1N)C(c1ccc(Cl)cc1)C1=C(CCCC1=O)N2c1sc2c(c1C#N)CCCC2` (stereo not given), the growth is 89.2%.

Turning to `COC(=O)c1oc2c(C(=O)/C=C/c3ccc(OC)cc3)c(OCCN3CCOCC3)ccc2c1C`, the growth was -5.76% (active).

As for `O=C(Nc1cccc(-n2ccc3c(NC(=O)c4ccccc4)ncnc32)c1)Nc1ccc(Cl)c(C(F)(F)F)c1`, the growth was 55.1%.

`Cc1cc(SCc2ccc(Cl)cc2Cl)nc(SCc2ccc(Cl)cc2Cl)n1`: the growth is 96%.

As for `CCCCCCCCCCCC(=O)OCCNC(=O)C[n+]1ccccc1`, the growth was 98.7%.

The record behind these values is PubChem BioAssay (NCI).
